Screening data as filed in PubChem BioAssay.
RORg inh: inhibitors of mouse ROR gamma transcriptional activity. P51450. Drosophila S2 Gal4-RORgamma UAS-luciferase reporter, 20 h. Potency, µM (top dose mostly 53.6 µM), hits mostly inhibitors. 310,000 compounds, 5.4% hits; also: nearly all actives have a fitted effect of over 60% in size
Target sequence (P51450 whole entry, looked up, the tested form may be a part): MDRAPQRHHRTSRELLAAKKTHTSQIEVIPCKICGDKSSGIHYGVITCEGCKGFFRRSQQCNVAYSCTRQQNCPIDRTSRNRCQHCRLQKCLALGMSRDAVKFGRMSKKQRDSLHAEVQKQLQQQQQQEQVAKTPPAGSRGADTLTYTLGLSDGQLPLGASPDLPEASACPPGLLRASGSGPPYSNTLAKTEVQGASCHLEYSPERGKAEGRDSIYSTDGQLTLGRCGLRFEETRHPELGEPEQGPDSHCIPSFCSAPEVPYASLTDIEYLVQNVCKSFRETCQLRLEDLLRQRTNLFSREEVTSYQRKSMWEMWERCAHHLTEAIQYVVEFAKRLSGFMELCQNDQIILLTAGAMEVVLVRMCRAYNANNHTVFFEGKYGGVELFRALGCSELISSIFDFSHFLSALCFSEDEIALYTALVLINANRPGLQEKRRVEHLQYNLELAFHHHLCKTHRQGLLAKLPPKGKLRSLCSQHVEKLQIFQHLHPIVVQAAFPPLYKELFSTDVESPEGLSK
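Luminescence from a UAS-regulated Photinus luciferase reporter in stably transfected Drosophila Schneider cells is measured; decreased signal marks ROR gamma inhibition. Fusion expression is induced by 700 uM copper sulfate for 20 hr.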
uPA surface inh: cell surface uPA generation inhibition; cell surface uPA generation assay, qHTS; Potency, µM (titrated, usually from 38.3 µM), usual class: inhibitors; 330,000 compounds, 0.31% hits; AID 540303; active = well fitted inhibition curve with a large enough effect; inconclusive = small, poorly fitted or top-dose-only effect; inactive = no such curve, though single readings can be large or run the other way; tested in mouse RAW 264.7 cells; also: nearly all actives have a fitted effect of over 55% in size
BCR signal inh: blocks chronic active B-cell receptor signaling | ABC-DLBCL IkBa-CBG/CBR reporter, luminescence ratio, 4 h | Potency, µM (doses to about 46.1 µM), usual class: inhibitors | 340,000 compounds, 0.05% hits; active = well fitted inhibition curve with a large enough effect in the signal ratio, with a control signal flat, not every such curve was filed as active; inconclusive = small, poorly fitted or top-dose-only effect, or effect the other way, or a change in a side signal; the % refers to the signal ratio
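Concentration-response series (up to 46 uM) were applied to TMD8 dual-reporter cells for 4 h at 37C with doxycycline. Green/red ratio, after filter-overlap correction, defined %Activity; red signal alone was normalised to basal cells and zero luminescence.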
Gal4-VP16 FLuc: inhibits Gal4-VP16 luciferase reporter, ROR gamma counter-screen. Drosophila S2 Gal4-VP16 UAS-luciferase, luminescence, 20 h. 310,000 compounds, 3.5% hits. Potency, µM (highest dose often 53.6 µM), most hits filed as inhibitors. AID 2546;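 also: Gal4-VP16 expression switched on by copper sulfate through the metallothionein promoter; nearly all actives have a fitted effect of over 50% in size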
a7 integrin act: integrin-mediated muscular dystrophy alleviation activation; AID 624291; 350,000 compounds, 0.064% hits; alpha7betagal myoblasts, beta-gal FDG fluorescence, 48 h; Potency, µM (series often up to 38.3 µM), hits mostly activators; also: nearly all actives have a fitted effect of over 60% in size
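alpha7betagal+/- myoblasts (passage 13, 250/well) treated 48 h at 37C with compounds at 1:260 dilution of DMSO stock. Lysed, then beta-galactosidase activity read as FDG fluorescence (ex 480/em 540) after 30 min, with pre-read for autofluorescence.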
Mito fusion yeast: inhibitors of mitochondrial division or activators of mitochondrial fusion. Potency, µM (top dose mostly 46.1 µM), most hits filed as activators. S. cerevisiae fusion-defective mutant growth rescue, CellTiterGlo 48 h. 320,000 compounds, 0.23% hits; also: nearly all actives have a fitted effect of over 45% in size
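Temperature-sensitive fusion-defective S. cerevisiae (e.g. fzo1-1, mgm1-5) were grown with compound in YPEG medium (3% ethanol, 3% glycerol) for 48 hours at 37C. Growth rescue was measured as viability by CellTiterGlo luminescence after 10 minutes at ambient.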
Numbers stand for hits; . = inactive; ? = inconclusive; / = no result shown; [ ] = dose if it differs, or a comment. A selection: hits, their analogues and other compounds. The true share with any hit is near 5.5%. Unless noted, calls follow the shape of the dose curve; as a rule, active = well fitted curve in the direction sought with a large enough effect; inconclusive = small, poorly fitted or top-dose-only effect, or another doubt; inactive = no such curve, though single readings can be large; an effect the other way counts as inactive or inconclusive.

SMILES | RORg inh | uPA surface inh | BCR signal inh | Gal4-VP16 FLuc | a7 integrin act | Mito fusion yeast
CCCOC(=O)c1ccc(Oc2cn[nH]c2-c2ccc(OC)cc2O)cc1 | 10µM | . | . | 22µM | . | ?
CCOc1ccc(/C=C2\SC(=S)N(CCCC(=O)NCCCN3CCOCC3)C2=O)cc1 | 0.398µM | . | ? | 0.891µM | . | .
CC(C)(C)N=C1NN=C(c2ccc(Cl)cc2)CS1 | 7.1µM | ? | ? | ? | . | .
CCOc1ccc(-c2[nH]ncc2-c2ccc(Cl)cc2)c(O)c1 | 11µM | . | . | ? | . | .
Cc1ccccc1N=Nc1c(C)[nH]n(C(N)=S)c1=O | 0.398µM | . | ? | 1µM | . | .
COCc1nnc(NC(=O)c2ccc(S(=O)(=O)N(C)C3CCCCC3)cc2)o1 | 1.6µM | . | . | 4.5µM | . | .
Cc1ccc(S(=O)(=O)N2CCCCC2CCNC(=O)C(=O)NCc2ccco2)cc1 (stereo unspecified) | / | . | . | / | . | .
O=C(Nc1ccc(Br)c(C(F)(F)F)c1)c1ccc(C(F)(F)F)cc1 | ? | . | ? | ? | . | .
Cc1ccc(C)c(S(=O)(=O)N2CCN(C(=O)CCNS(=O)(=O)c3ccccc3)CC2)c1 | . | . | . | . | . | .
Fc1ccccc1-c1n[nH]c(=S)n1CC1CCCO1 (stereo unspecified) | 11.2µM | . | . | . | . | .
Cc1ccc(-c2nc3scc(CCNS(=O)(=O)c4ccc(C)c(C)c4)n3n2)cc1 | / | / | . | / | / | /
CCOC(=O)C1CCC(CN(Cc2c(Cl)cccc2Cl)S(=O)(=O)c2ccc(F)c(C)c2)CC1 (stereo unspecified) | / | / | . | / | / | /
Cc1ccccc1-c1cn(-c2ccccc2)c(=S)[nH]1 | 3.2µM | . | ? | 10µM | . | .
CCCN1C(C)C(C(=O)OCC)=CN(Cc2cccc(I)c2)S1(=O)=O (stereo unspecified) | / | . | . | / | . | /
Cc1ccccc1N(C)S(=O)(=O)c1nnc(NC(=O)c2ccco2)s1 | . | . | . | . | . | .
O=S(=O)(/C(=C/c1ccc(C(F)(F)F)cc1)c1nc2ccccc2[nH]1)c1ccccc1 | 14µM | . | ? | 5.6µM | . | .
CC(CC(C)(C)C)CP(=O)(O)CC(C)CC(C)(C)C (stereo unspecified) | . | / | / | . | / | /
O=C(c1ccccc1)[C@@H]1[C@@H]2C(=O)N(c3ccc(F)cc3)C(=O)[C@@H]2C2CCCN21 (stereo partly specified) | ? | ? | ? | ? | . | .
Cc1oc(-c2cccc(Cl)c2)nc1CN(C)C1CCOC1 (stereo unspecified) | ? | . | . | . | . | .
CCOC(=O)c1ccc2c(c1)[nH]c(=S)n2CC | 8.9µM | . | ? | ? | . | .
N#C/C(=C\c1ccc(O)c(O)c1)C(=O)N1CCc2ccccc21 | / | 3.55µM | . | / | / | .
Cc1ccccc1C(=O)NC(=S)NCCc1ccccc1 | 7.9µM | . | ? | ? | . | .
Cc1ccc(S(=O)(=O)Nc2ccc(O)c3cccnc23)cc1 | 10µM | . | ? | ? | . | .
FC(F)(F)c1cc(Nc2ccccc2)nc(-c2ccccn2)n1 | 2µM | . | . | 4.47µM | . | .
O=C(NNC(=O)c1ccc2ccccc2c1O)c1ccccc1Cl | ? | . | ? | . | . | .
SMILES | RORg inh | uPA surface inh | BCR signal inh | Gal4-VP16 FLuc | a7 integrin act | Mito fusion yeast
CCn1c(C)c(/C=N/Nc2nc3ccccc3s2)c2ccccc21 | 5µM | / | ? | ? | . | .
COc1ccc(C/C(C)=N/NS(=O)(=O)c2ccc(Br)cc2)cc1 | 10µM | . | . | ? | . | .
Cc1occc1-c1n[nH]c(=S)n1CC(C)C | . | . | ? | . | .[7.66 µM] | .
Clc1ccc2ncnc(NCc3ccc4c(c3)OCO4)c2c1 | ? | / | / | 7.94µM | / | /
CCCC(=O)NC(=S)Nc1ccccc1N1CCOCC1 | 11µM | . | . | ? | . | .
Cc1cc(C)n(-c2nc(NCCCN(C)C)c3c4c(sc3n2)CCCC4)n1 | 4µM | . | ? | 7.1µM | . | .
CN(c1ccccc1)c1cc(Br)nc(Br)c1 | / | . | / | / | . | /
COc1ccc(C(=O)Nc2nc3ccccc3[nH]2)cc1 | 2.8µM | . | ? | 6.3µM | . | .
O=C(c1cc(C(=O)NCCc2ccccc2)c(=O)n(CCc2ccccc2)c1)c1cc(Cl)ccc1O | ? | . | . | 14µM | . | .
COC(=O)c1c(NC(=S)Nc2cc(OC)c(Cl)cc2OC)sc2c1CCCCC2 | . | . | . | ? | . | .
O=C(Nc1nnc(-c2ccc(F)cc2)o1)c1ccco1 | ? | ? | ? | 5.01µM | . | .
C[C@@H]1CN([C@@H](C)CO)C(=O)CCCn2nncc2CO[C@@H]1CN(C)S(=O)(=O)c1ccc(C#N)cc1 | / | / | / | / | . | /
CC1CCc2nc(NC(=O)C3COc4ccccc4O3)sc2C1 (stereo unspecified) | ? | ? | ? | 10µM | . | ?
O=C(N/N=C/c1cc(Br)c(Br)o1)c1cc2ccccc2o1 | 5µM | . | . | 6.3µM | . | .
C/C=C(\C)C(=O)C[Si](C)(C)c1ccccc1 | . | / | / | . | / | /
CN(C)S(=O)(=O)c1cccc(C(=O)NC(=S)N(CCC#N)Cc2cccnc2)c1 | 2µM | . | . | .[10 µM] | ? | .
Oc1cc2c(cc1O)[C@@H]1c3ccc(O)c(O)c3OC[C@]1(O)C2 | . | / | / | . | / | /
CN=C1NN=C(c2cc(C)n(-c3c(C)n(C)n(-c4ccccc4)c3=O)c2C)CS1 | ? | . | . | ? | . | 32µM
NS(=O)(=O)c1ccc(NC(=O)Nc2ccc(C(F)(F)F)cc2)cc1 | . | . | . | . | ? | .
COCCCNC(=S)NNC(=O)c1ccc(C(C)(C)C)cc1 | . | . | . | . | . | .
COc1ccc(C(=O)/C(=C\c2sccc2C)c2nc3ccccc3o2)cc1 | . | / | ? | . | / | .
CCOc1ccc(N(C(=O)OC(C)(C)C)C(=O)c2ccc(O[Si](C)(C)C(C)(C)C)cc2)c(I)c1 | . | / | / | . | / | /
CC(=O)Oc1ccc(C(=C2CCCCC2)c2ccc(OC(C)=O)cc2)cc1 | . | / | / | . | / | /
CCn1c(CSc2nc3ccccc3s2)n[nH]c1=S | 2.51µM | / | . | 10µM | . | .
O=C(Nc1ncnc2sc3c(c12)CCC3)c1ccco1 | . | . | . | . | . | .
SMILES | RORg inh | uPA surface inh | BCR signal inh | Gal4-VP16 FLuc | a7 integrin act | Mito fusion yeast
Cc1cccn2c(=O)nc(SCC(=O)NCc3ccccc3)nc12 | / | . | ? | / | . | .
O=C(Nc1ccc(Cl)cc1)Nc1nnc(CSCc2ccccc2)s1 | . | . | . | . | . | .
O=C(NCc1ccco1)c1sc2cc(Cl)ccc2c1Cl | . | . | ? | . | . | .
Cc1ccccc1OCC(=O)N/N=C/c1ccc2c(c1)OCCO2 | . | . | . | ? | . | .
O=C(Nc1ccc(Cl)cn1)C1COc2ccccc2O1 (stereo unspecified) | 4µM | . | ? | ? | . | .
O=C(Nc1ccn(CC(=O)N2CCN(c3ccccn3)CC2)c(=O)n1)OCc1ccccc1 | / | . | . | / | . | .
CC(C)(CO)[C@@H](O)C(=O)NCCC(=O)NCCSSCCNC(=O)CCNC(=O)[C@H](O)C(C)(C)CO | . | / | / | . | / | /
N#Cc1cc(-c2ccccc2)nc(NN)n1 | ? | . | ? | . | . | .
COc1ccc(N2C(=O)C3CCCN3C2c2ccc(C)o2)cc1 (stereo unspecified) | . | . | . | . | . | .
Cc1nn(-c2ccccc2)c(Cl)c1/C=N/NC(=O)OC(C)(C)C | ? | . | . | . | . | .
CN1C(=O)C[C@H](C(=O)O)[C@@H]1c1cccnc1 | . | / | / | . | / | /
O=S(=O)(CCc1ccccc1)c1nnnn1-c1ccc(F)cc1Br | . | / | / | . | / | /
